These results are taken from PubChem BioAssay.

The structures appear in SMILES notation. Activity calls are given as the source filed them.

A short description of test [1]: optical density shifts of acrAB sulA E. coli – strain DRC41, OD650, 48 h, E. coli filamentation inducer project, primary screen (AID 1152).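 Further: E. coli MC1000 strain DRC41 lacking acrAB efflux pump and sulA.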 To be noted: higher = more signal, called active from +8 up or from −8 down.
A short description of test [2]: probe aLefty1 binding on compound microarray – biochemical, small-molecule microarray, 635/667 nm fluorescence, primary screen (AID 1153).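 Further: score merges spot fluorescence with signal-to-noise ratio from the scanned slide images.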 To be noted: higher = more signal.
A short description of test [3]: plasmodial surface anion channel blockers, osmotic lysis – cell-based, P. falciparum Indochina, OD700, 1 h, primary screen (AID 1154). To be noted: P. falciparum Indochina infected RBC osmotic lysis, higher = more signal, called active from +8 up or from −8 down.
Test [4] in a line: plasmodial surface anion channel blockers, osmotic lysis – cell-based, P. falciparum Indochina, OD700, 2 h, primary screen (AID 1155).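 Further: lysis reports solute entry through the parasite surface anion channel PSAC.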 To be noted: P. falciparum Indochina infected erythrocytes, higher = more signal, called active from +8 up or from −8 down.
A short description of test [5]: changes in parasitized red cell lysis, either direction – P. falciparum Indochina, OD700, 3 h, PSAC antagonist project, primary screen (AID 1156). As to conditions: P. falciparum-infected erythrocytes, osmotic lysis, higher = more signal, called active from +8 up or from −8 down.
Test [6] can be described thus: plasmodial surface anion channel blockers, osmotic lysis – cell-based, P. falciparum Indochina, OD700, 18 h, primary screen (AID 1157). To be noted: P. falciparum Indochina infected erythrocytes, osmotic lysis OD700, 18 h; higher = more signal, called active from +8 up or from −8 down.
Test [7] is described as follows: S6 kinase pathway phospho-S6 level changes – cell-based, A549, cytoblot, luminescence, serum-stimulated, primary screen (AID 1158).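 Further: serum-stimulated A549 lung adenocarcinoma cells; signal is phosphorylated S6 detected by cytoblot immunostaining with HRP secondary.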 To be noted: 5 h, higher = more signal.
Test [8] addresses NADPH oxidase 2 (Homo sapiens) (UniProt P04839). Nature of the test: compounds shifting NOX2 Amplex Red fluorescence – cell-based, HEK293-NOX2, PMA-stimulated, NOX inhibitor project, primary screen (AID 1159). Further: test concentration not given here. As to conditions: 45 min, higher = more signal, called active from +8 up or from −8 down.
Test [9] concerns the target NADPH oxidase 4 (Homo sapiens) (UniProt Q9NPH5). Nature of the test: compounds shifting NOX4 Amplex Red fluorescence – cell-based, HEK293-NOX4, tetracycline-induced, NOX inhibitor project, primary screen (AID 1160). As to conditions: HEK293-NOX4, Amplex Red H2O2 fluorescence, 45 min; higher = more signal, called active from +8 up or from −8 down.
In test [10] the target is NADPH oxidase 5 (Homo sapiens) (UniProt Q96PH1). Nature of the test: compounds shifting NOX5 Amplex Red fluorescence – cell-based, HEK293-NOX5, NOX inhibitor project, primary screen (AID 1161). To be noted: HEK293-NOX5, ionomycin, 45 min, higher = more signal.
Test [11] in a line: compound effects on lung adenocarcinoma cell viability – A549, calcein-AM fluorescence, 48 h, basal, profiling panel (AID 1162). Further: test concentration not given here. To be noted: higher = more signal.
Test [12] can be described thus: compound effects on differentiated 3T3-L1 adipocyte viability – cell-based, 3T3-L1 adipocytes, calcein-AM fluorescence, 48 h, basal, profiling panel (AID 1163). Further: test concentration not given here. To be noted: 3T3-L1 adipocytes viability, higher = more signal.
A short description of test [13]: compound effects on hepatocellular carcinoma cell viability – HepG2, calcein-AM fluorescence, 48 h, basal, profiling panel (AID 1164). Further: test concentration not given here. To be noted: higher = more signal.
Test [14] can be described thus: compound effects on multiple myeloma cell viability – MM1S, calcein-AM fluorescence, 48 h, basal, profiling panel (AID 1165).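 Further: viability of MM1S multiple myeloma cells under basal unstimulated conditions; test concentration not given here.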 To be noted: higher = more signal.
A short description of test [15]: calcein-AM signal in unstimulated myeloma cells – cell-based, calcein-AM fluorescence, 48 h, PK04 Diversity Set, profiling panel (AID 1166).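 Further: cells grown under basal conditions without added stimulus; test concentration not given here.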 To be noted: RPMI8226 myeloma viability, higher = more signal.
A short description of test [16]: JC-1 mitochondrial signal, unstimulated HepG2 cells – cell-based, JC-1 fluorescence, 24 h, 100 nL compound, profiling panel (AID 1167). Further: test concentration not given here. As to conditions: HepG2 mitochondrial potential, higher = more signal.
A short description of test [17]: JC-1 mitochondrial signal, unstimulated adipocytes – cell-based, JC-1 fluorescence, 3T3-L1 adipocytes, 24 h, 100 nL compound, profiling panel (AID 1168). Further: test concentration not given here. As to conditions: JC-1 mitochondrial fluorescence, higher = more signal, called active from +8 up or from −8 down.
Test [18] can be described thus: JC-1 mitochondrial signal, unstimulated myeloma cells – cell-based, JC-1 fluorescence, RPMI8226, 24 h, 100 nL compound, profiling panel (AID 1169). Further: test concentration not given here. As to conditions: JC-1 mitochondrial potential fluorescence, higher = more signal.
Test [19] in a line: JC-1 mitochondrial signal, unstimulated MM1S myeloma – cell-based, JC-1 fluorescence, 24 h, 100 nL compound, profiling panel (AID 1170). Further: test concentration not given here. As to conditions: MM1S mitochondrial potential, higher = more signal.
Test [20] in a line: resazurin metabolic signal in A549 cells – cell-based, resazurin fluorescence, 24 h, PK04 Diversity Set, profiling panel (AID 1171). Further: test concentration not given here. As to conditions: A549 viability, higher = more signal, called active from +8 up or from −8 down. On the technique in general: The colour change of resazurin is a common sign of viable cells or microbes.

Sequence of NADPH oxidase 2 (Homo sapiens) (P04839 whole entry, looked up): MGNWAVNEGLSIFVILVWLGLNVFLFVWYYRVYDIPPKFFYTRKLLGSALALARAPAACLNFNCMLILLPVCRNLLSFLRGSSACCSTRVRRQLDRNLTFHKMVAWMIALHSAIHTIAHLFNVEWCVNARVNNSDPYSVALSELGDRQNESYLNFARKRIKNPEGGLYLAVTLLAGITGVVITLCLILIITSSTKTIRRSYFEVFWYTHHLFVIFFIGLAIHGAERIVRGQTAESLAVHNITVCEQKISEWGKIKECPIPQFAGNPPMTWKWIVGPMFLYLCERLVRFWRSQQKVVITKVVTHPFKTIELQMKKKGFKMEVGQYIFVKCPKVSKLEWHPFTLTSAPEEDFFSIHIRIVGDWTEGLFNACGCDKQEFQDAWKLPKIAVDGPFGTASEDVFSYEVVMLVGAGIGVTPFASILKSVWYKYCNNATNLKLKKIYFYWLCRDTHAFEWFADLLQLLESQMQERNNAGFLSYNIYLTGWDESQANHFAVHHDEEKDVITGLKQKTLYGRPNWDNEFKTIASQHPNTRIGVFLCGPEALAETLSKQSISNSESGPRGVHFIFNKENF
Sequence of NADPH oxidase 4 (Homo sapiens) (Q9NPH5 whole entry, looked up): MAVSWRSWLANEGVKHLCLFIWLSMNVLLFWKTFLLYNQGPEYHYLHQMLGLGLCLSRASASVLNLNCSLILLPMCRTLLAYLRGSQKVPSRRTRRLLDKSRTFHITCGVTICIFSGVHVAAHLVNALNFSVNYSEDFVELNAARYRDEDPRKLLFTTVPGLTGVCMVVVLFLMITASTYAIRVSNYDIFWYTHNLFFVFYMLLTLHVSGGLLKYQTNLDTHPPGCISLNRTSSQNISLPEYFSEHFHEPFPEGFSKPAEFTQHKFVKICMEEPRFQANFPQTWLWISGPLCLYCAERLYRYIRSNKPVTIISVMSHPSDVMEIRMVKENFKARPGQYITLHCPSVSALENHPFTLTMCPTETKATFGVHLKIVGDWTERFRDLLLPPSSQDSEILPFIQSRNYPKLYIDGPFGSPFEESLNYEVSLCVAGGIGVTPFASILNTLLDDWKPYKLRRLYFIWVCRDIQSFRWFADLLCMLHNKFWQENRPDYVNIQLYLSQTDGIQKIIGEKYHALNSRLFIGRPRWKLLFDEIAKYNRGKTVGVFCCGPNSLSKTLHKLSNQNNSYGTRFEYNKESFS
Sequence of NADPH oxidase 5 (Homo sapiens) (Q96PH1 whole entry, looked up): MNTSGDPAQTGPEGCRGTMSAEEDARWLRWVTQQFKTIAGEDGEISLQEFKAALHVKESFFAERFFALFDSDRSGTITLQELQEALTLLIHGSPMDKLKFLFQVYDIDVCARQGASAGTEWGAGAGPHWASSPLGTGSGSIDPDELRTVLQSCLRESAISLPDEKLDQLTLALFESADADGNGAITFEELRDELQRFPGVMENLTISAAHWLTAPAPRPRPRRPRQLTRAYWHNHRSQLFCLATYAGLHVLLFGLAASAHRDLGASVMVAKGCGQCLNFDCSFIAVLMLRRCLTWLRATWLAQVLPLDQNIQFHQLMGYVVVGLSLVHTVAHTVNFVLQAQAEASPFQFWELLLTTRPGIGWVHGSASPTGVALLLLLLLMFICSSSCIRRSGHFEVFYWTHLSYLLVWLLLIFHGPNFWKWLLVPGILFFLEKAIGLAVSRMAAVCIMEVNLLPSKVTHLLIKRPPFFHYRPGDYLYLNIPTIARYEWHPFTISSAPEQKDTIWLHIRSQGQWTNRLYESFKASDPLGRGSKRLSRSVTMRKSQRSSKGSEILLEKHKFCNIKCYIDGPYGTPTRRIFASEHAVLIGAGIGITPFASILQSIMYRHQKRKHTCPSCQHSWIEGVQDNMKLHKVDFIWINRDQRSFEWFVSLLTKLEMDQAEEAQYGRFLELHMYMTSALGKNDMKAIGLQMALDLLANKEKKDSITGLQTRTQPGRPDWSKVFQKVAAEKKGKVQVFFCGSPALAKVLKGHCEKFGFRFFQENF

For `COCCOC(=O)N1C(=O)[C@@]2(c3ccccc31)[C@H](C(=O)N1CCCCCCC1)[C@H]1C(=O)O[C@H](c3ccccc3)[C@H](c3ccccc3)N1[C@@H]2c1ccc(OCCO)cc1`, the z-score is -0.448 (inactive) in test [1]; 8.64 (active) in test [3]; 1.89 (inactive) in test [4]; 1.31 (inactive) in test [5]; 0.976 (inactive) in [6]; 0.213 in test [7]. Moreover, the z-score is -0.0367 (inactive) in test [8]; 0.867 (inactive) in [9]; 1.53 in test [10]; -0.134 in test [11]; -0.202 in test [12]; -0.265 in test [13]. Further, the z-score in test [14] was -0.88; in [15], -1.07; in test [16], -0.639; in test [17], -1.75 (inactive); in test [18] it was -0.714; in [19] it was -1.15. Moreover, the z-score in [20] was 0.526 (inactive). In [2], this molecule came in with a composite z-score of 3.13.

`COC(=O)[C@@]1(Cc2ccc(OC)cc2)[C@H]2c3cc(C(=O)N4CCCC4)n(CCc4ccc(O)c(O)c4)c3C[C@H]2CN1C(=O)c1ccccc1`: the z-score in test [1] was -1.84 (inactive); in [3] it was 5.39 (inactive); in test [4], 0.451 (inactive); in [5], 2.1 (inactive); in test [6], 0.912 (inactive); in [7], 0.198. The z-score in test [8] is -3.75 (inactive); in [9] it was -8.38 (active); in [10] it was -7.92; in test [11], -0.393; in test [12], 0.609; in test [13], -0.0727. Also, the z-score was -3.36 in [14]; -2.19 in test [15]; 0.923 in test [16]; -1.13 (inactive) in test [17]; -0.445 in [18]; -1.13 in [19]. The z-score in [20] was -0.0046 (inactive). Besides, in test [2], the composite z-score turned out to be 0.378.

`CCOc1cc(C(O)C2C=CC3C(=O)N(c4ccccc4)C(=O)C3N2Nc2ccc(C(C)C)cc2)ccc1O` (stereo not given): the z-score in [1] was -1.97 (inactive); in test [3], 11.5 (active); in test [4], 1.8 (inactive); in test [5] it was 1.74 (inactive); in test [6] it was 1.42 (inactive); in test [7], -0.729. Also, the z-score in [8] was -3.06 (inactive); in test [9], -4.82 (inactive); in test [10], -5.07; in [11], -0.65; in [12], -0.538; in test [13], -0.159. Besides, the z-score in test [14] was -2.67; in test [15], -1.16; in [16], -1.66; in test [17], -0.457 (inactive); in test [18], 0.41; in test [19] it was -0.19. Also, in test [20], the z-score was -0.866 (inactive). Further, the composite z-score in [2] stood at 0.469.

Consider `COc1ccc(C(O)C2C=CC3C(=O)N(C)C(=O)C3N2NC(=O)OC(C)(C)C)c2ccccc12` (stereo not given), for which the z-score in [1] is -1.17 (inactive); in [3] it was 1.9 (inactive); in [4], 1.09 (inactive); in test [5], 0.0084 (inactive); in test [6], 1.2 (inactive); in [7], -1.16. For the same molecule, the z-score was -0.674 (inactive) in test [8]; -1.92 (inactive) in test [9]; 0.384 in test [10]; -0.844 in test [11]; -0.769 in [12]; -1.99 in test [13]. Further, the z-score is 0.18 in test [14]; -0.463 in test [15]; -2.62 in [16]; 0.549 (inactive) in test [17]; 0.674 in test [18]; 0.932 in test [19]. For the same molecule, in [20], the z-score is 1.94 (inactive). The molecule also registered a composite z-score in test [2] of 0.445.
